Source: PMC7862700, “An all-to-all approach to the identification of sequence-specific readers for epigenetic DNA modifications on cytosine”

Experiments:
Assay in all cases: DAPPL (digital affinity profiling via proximity ligation, sequencing); 10 mM Tris-HCl pH 7.5, 50 mM NaCl, 1 mM DTT, 4% glycerol, room temperature, 30 min; GST-TFs on glutathione beads, 16-mer random dsDNA library, 0.1% formaldehyde crosslink after washing; high values mean tight binding
[1] = target: T1, FLI1 (Homo sapiens, UniProt Q01543 1-452); conditions: protein: recombinant; tags: N-terminal GST; dsDNA, one strand shown
T1 sequence: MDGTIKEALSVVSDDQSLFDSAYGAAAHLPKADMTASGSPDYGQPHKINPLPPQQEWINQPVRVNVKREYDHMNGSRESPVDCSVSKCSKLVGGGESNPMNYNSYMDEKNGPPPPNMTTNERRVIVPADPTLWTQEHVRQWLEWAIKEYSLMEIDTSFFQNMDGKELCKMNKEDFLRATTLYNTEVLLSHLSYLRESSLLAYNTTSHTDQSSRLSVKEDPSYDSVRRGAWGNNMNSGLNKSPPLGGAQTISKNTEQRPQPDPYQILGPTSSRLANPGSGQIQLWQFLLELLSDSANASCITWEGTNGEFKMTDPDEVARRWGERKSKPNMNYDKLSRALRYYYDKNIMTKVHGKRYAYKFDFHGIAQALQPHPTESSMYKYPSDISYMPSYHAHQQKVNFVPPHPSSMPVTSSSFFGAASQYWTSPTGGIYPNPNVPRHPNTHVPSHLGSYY
Summary of the method: (§1)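 Human transcription factors fused to GST were expressed in yeast, captured on glutathione beads, given DNA barcodes and pooled with a GST-only negative control. Pools were incubated with 200 nmole of a 16-mer random double-stranded DNA library in Tris/NaCl/DTT/glycerol buffer at room temperature for 30 min. They were then washed, crosslinked with 0.1% formaldehyde, proximity-ligated (BsaI/T4 ligase, 1 h, 37 °C), PCR-amplified and sequenced on an Illumina NextSeq500. Binding signal is each 6-mer's read frequency for a factor divided by its frequency for the GST control.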

[2] = target: T2, ELK1 (Homo sapiens, UniProt P19419 1-428); conditions: protein: recombinant; tags: N-terminal GST; dsDNA, one strand shown
T2 sequence: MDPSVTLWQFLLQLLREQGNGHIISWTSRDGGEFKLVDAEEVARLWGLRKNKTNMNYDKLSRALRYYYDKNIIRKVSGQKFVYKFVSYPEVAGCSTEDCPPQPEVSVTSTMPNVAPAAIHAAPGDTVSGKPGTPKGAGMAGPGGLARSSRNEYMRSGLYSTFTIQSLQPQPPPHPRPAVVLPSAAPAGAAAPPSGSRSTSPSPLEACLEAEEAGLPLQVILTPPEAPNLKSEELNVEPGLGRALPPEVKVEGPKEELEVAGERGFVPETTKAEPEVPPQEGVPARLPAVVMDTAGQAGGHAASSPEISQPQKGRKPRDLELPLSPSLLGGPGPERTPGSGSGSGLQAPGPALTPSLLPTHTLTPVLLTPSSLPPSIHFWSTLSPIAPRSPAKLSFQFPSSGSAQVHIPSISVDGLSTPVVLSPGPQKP
Summary of the method: as §1

[3] = target: T3, GABPA (Homo sapiens, UniProt Q06546 1-454); conditions: protein: recombinant; tags: N-terminal GST; dsDNA, one strand shown
T3 sequence: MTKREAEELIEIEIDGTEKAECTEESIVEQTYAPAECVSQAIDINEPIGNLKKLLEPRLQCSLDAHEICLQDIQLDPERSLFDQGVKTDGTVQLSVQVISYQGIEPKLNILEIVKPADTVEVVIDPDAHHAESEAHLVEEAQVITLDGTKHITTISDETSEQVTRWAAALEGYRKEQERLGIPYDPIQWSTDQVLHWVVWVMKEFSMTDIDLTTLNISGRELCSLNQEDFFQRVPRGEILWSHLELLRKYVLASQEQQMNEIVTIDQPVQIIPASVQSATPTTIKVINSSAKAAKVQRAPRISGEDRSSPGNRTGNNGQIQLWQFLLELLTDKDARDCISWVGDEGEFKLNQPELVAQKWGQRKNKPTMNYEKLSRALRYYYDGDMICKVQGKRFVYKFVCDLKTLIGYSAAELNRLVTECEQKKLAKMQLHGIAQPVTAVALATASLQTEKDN
Summary of the method: as §1

[4] = target: T4, ERG (Homo sapiens, UniProt P11308 1-479); conditions: protein: recombinant; tags: N-terminal GST; dsDNA, one strand shown
T4 sequence: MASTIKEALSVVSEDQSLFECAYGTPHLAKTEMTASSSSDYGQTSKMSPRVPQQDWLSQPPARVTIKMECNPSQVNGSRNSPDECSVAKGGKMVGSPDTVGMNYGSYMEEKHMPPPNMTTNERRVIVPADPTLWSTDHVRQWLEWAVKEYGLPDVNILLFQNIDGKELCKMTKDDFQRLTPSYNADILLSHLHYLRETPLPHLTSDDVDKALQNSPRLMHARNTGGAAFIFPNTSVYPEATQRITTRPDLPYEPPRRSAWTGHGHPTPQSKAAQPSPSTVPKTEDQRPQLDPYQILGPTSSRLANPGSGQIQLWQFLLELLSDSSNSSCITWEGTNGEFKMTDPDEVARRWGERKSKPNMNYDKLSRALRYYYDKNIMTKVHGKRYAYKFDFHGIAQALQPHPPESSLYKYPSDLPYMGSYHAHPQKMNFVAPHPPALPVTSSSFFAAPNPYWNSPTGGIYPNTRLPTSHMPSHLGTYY
Summary of the method: as §1

[5] = target: ELF1 (Homo sapiens, UniProt P32519 1-619); conditions: protein: recombinant; tags: N-terminal GST; dsDNA, one strand shown
Chain of ELF1 (P32519 whole entry): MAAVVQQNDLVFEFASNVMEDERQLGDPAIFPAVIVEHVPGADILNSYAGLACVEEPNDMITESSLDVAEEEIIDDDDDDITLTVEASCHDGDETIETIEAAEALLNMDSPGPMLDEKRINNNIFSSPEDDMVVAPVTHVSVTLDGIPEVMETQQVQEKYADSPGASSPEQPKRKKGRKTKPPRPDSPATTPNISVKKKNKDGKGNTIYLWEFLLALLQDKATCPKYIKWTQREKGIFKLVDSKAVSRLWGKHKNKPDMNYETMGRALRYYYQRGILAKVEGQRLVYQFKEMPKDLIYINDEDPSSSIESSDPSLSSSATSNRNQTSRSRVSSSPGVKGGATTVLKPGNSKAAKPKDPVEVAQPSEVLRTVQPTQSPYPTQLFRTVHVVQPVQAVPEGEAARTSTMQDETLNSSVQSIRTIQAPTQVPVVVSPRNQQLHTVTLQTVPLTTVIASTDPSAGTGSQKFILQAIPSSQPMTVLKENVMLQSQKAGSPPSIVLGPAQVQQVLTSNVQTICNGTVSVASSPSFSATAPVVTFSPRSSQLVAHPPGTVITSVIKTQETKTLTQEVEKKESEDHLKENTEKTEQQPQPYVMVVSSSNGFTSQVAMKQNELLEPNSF
Summary of the method: as §1

[6] = target: T5, EHF (Homo sapiens, UniProt Q9NZC4 1-300); conditions: protein: recombinant; tags: N-terminal GST; dsDNA, one strand shown
T5 sequence: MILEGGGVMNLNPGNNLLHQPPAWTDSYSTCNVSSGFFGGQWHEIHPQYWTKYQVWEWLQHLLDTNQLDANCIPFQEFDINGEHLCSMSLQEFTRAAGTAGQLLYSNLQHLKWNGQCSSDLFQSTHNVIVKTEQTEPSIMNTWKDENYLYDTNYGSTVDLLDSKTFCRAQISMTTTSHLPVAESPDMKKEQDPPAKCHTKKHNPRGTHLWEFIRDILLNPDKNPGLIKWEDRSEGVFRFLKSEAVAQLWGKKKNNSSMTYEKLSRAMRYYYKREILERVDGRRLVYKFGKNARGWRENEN
Summary of the method: as §1

[7] = target: SPI1 (Homo sapiens, UniProt P17947 1-270); conditions: protein: recombinant; tags: N-terminal GST; dsDNA, one strand shown
Summary of the method: as §1

[8] = target: SPIB (Homo sapiens, UniProt Q01892 1-262); conditions: protein: recombinant; tags: N-terminal GST; dsDNA, one strand shown
Chain of SPIB (Q01892 whole entry): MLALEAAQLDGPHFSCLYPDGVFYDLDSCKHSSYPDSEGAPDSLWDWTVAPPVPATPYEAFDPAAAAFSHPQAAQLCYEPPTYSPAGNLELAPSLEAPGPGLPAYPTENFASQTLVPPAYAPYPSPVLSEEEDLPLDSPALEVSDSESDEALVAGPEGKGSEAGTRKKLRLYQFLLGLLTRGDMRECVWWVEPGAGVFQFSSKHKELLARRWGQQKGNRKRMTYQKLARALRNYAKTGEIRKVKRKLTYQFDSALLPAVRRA
Summary of the method: as §1

[9] = target: T6, ELK3 (Homo sapiens, UniProt P41970 1-407); conditions: protein: recombinant; tags: N-terminal GST; dsDNA, one strand shown
T6 sequence: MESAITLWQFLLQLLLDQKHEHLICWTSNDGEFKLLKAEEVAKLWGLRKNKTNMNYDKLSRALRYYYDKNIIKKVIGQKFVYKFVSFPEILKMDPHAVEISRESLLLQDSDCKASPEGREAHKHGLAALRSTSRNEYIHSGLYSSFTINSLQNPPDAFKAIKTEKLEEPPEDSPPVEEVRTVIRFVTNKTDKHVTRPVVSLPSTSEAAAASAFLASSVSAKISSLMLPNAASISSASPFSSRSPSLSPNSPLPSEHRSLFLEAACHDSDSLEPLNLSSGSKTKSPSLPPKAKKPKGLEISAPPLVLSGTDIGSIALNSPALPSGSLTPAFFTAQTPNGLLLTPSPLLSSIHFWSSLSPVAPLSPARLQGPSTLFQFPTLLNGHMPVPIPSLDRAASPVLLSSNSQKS
Summary of the method: as §1

[10] = target: T7, FEV (Homo sapiens, UniProt Q99581 1-238); conditions: protein: recombinant; tags: N-terminal GST; dsDNA, one strand shown
T7 sequence: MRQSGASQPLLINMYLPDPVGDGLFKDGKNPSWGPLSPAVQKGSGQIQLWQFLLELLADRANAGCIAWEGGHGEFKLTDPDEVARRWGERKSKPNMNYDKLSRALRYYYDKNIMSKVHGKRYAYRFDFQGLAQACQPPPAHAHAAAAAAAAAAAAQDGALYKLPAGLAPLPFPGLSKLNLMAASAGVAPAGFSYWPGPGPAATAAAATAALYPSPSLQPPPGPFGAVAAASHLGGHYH
Summary of the method: as §1

[11] = target: ETV5 (Homo sapiens, UniProt P41161 1-510); conditions: protein: recombinant; tags: N-terminal GST; dsDNA, one strand shown
Chain of ETV5 (P41161 whole entry): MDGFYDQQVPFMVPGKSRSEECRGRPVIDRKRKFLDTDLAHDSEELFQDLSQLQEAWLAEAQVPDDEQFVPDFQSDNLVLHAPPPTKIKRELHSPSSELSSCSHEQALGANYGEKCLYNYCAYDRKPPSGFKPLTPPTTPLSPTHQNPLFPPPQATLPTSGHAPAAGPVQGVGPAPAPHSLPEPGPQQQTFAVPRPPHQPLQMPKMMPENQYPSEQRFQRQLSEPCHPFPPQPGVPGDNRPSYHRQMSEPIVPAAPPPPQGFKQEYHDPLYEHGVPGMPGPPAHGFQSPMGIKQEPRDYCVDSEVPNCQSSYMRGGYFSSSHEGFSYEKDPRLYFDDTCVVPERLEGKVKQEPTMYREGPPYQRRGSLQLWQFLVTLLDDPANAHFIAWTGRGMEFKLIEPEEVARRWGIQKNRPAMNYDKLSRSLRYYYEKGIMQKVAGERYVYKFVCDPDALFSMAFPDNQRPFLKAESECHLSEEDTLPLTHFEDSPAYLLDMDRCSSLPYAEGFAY
Summary of the method: as §1

[12] = target: HSF1 (Homo sapiens, UniProt Q00613 1-529); conditions: protein: recombinant; tags: N-terminal GST; chain copies: 3; dsDNA, one strand shown
Chain of HSF1 (Q00613 whole entry): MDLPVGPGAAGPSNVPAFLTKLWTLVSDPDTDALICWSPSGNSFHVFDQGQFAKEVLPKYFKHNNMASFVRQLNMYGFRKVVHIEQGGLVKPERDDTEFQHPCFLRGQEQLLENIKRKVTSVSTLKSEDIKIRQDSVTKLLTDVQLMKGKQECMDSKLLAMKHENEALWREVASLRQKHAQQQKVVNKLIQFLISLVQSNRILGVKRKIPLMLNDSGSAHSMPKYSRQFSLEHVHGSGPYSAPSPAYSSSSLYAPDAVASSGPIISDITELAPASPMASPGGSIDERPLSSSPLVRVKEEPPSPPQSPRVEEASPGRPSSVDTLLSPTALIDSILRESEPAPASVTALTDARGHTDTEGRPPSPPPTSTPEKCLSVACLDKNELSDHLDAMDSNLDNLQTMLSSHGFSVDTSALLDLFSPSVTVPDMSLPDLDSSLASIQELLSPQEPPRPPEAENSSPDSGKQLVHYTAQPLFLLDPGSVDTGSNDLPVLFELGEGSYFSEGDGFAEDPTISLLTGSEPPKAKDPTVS
Summary of the method: as §1

[13] = target: T8, SPIC (Homo sapiens, UniProt Q8N5J4 1-248); conditions: protein: recombinant; tags: N-terminal GST; dsDNA, one strand shown
T8 sequence: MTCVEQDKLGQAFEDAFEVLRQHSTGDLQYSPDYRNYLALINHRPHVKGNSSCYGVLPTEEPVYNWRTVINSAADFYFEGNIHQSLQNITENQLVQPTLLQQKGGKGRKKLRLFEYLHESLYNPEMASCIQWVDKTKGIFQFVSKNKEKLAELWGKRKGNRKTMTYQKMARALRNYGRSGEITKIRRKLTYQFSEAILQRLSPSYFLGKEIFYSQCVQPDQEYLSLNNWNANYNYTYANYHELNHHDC
Summary of the method: as §1

[14] = target: ELF4 (Homo sapiens, UniProt Q99607 1-663); conditions: protein: recombinant; tags: N-terminal GST; dsDNA, one strand shown
Chain of ELF4 (Q99607 whole entry): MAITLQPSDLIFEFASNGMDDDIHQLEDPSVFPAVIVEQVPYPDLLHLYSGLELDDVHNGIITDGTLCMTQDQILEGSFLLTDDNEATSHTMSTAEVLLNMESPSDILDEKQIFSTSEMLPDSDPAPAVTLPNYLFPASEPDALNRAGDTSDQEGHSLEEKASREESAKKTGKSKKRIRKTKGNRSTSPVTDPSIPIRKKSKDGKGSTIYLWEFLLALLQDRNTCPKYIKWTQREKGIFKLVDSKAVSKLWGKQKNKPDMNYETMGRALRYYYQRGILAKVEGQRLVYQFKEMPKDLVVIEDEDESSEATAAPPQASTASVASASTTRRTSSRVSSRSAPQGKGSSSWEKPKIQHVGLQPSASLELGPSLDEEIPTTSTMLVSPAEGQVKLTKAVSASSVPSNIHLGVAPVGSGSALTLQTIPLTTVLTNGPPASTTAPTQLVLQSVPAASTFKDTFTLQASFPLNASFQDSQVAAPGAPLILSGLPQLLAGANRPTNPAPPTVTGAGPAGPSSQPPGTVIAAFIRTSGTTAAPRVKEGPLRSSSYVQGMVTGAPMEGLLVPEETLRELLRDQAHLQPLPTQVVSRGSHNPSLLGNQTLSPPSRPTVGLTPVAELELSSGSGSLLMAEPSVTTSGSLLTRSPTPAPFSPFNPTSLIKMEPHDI
Summary of the method: as §1

[15] = target: T9, ELK4 (Homo sapiens, UniProt P28324-2 1-405); conditions: protein: recombinant; tags: N-terminal GST; dsDNA, one strand shown
T9 sequence: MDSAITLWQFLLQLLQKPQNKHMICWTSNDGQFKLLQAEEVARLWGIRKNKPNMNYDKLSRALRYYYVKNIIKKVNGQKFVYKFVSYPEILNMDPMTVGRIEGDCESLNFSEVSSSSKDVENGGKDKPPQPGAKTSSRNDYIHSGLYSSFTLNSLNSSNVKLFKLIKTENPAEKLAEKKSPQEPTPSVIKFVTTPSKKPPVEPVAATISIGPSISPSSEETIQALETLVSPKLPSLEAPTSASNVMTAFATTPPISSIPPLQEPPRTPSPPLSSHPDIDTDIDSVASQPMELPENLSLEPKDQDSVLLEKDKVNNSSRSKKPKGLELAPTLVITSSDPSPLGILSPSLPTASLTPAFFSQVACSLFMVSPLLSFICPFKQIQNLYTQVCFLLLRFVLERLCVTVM
Summary of the method: as §1

[16] = target: T10, ETV2 (Homo sapiens, UniProt O00321 1-342); conditions: protein: recombinant; tags: N-terminal GST; dsDNA, one strand shown
T10 sequence: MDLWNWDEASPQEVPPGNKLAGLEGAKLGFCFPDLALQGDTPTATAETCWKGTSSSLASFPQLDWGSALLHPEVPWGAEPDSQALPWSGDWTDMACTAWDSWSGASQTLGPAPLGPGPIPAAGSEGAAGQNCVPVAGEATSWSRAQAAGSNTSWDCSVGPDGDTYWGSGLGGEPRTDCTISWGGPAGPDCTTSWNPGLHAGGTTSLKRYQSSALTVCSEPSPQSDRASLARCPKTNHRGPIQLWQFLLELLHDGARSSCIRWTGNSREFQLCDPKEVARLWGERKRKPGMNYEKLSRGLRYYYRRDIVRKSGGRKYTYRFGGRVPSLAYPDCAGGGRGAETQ
Summary of the method: as §1

[17] = target: T11, ELF3 (Homo sapiens, UniProt P78545 1-371); conditions: protein: recombinant; tags: N-terminal GST; dsDNA, one strand shown
T11 sequence: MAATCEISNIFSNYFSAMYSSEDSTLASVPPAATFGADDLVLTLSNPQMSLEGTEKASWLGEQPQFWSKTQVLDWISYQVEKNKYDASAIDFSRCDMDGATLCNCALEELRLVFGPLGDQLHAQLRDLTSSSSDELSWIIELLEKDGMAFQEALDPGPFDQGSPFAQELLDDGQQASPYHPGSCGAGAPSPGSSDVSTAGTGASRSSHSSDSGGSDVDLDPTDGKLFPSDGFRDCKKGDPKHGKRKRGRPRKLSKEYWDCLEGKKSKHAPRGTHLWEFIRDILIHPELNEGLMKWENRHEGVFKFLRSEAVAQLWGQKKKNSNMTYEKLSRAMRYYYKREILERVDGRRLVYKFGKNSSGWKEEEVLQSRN
Summary of the method: as §1

[18] = target: CRX (Homo sapiens, UniProt O43186 1-299); conditions: protein: recombinant; tags: N-terminal GST; dsDNA, one strand shown
Chain of CRX (O43186 whole entry): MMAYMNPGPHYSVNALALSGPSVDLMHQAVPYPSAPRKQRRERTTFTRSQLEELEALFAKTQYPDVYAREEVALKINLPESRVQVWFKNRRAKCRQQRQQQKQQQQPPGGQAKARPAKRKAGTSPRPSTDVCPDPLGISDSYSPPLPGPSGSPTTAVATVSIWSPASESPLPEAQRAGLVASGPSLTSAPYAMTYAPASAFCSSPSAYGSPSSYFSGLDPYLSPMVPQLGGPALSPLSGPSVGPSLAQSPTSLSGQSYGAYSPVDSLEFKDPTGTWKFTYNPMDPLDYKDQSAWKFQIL
Summary of the method: as §1

[19] = target: ETV1 (Homo sapiens, UniProt P50549 1-477); conditions: protein: recombinant; tags: N-terminal GST; dsDNA, one strand shown
Chain of ETV1 (P50549 whole entry): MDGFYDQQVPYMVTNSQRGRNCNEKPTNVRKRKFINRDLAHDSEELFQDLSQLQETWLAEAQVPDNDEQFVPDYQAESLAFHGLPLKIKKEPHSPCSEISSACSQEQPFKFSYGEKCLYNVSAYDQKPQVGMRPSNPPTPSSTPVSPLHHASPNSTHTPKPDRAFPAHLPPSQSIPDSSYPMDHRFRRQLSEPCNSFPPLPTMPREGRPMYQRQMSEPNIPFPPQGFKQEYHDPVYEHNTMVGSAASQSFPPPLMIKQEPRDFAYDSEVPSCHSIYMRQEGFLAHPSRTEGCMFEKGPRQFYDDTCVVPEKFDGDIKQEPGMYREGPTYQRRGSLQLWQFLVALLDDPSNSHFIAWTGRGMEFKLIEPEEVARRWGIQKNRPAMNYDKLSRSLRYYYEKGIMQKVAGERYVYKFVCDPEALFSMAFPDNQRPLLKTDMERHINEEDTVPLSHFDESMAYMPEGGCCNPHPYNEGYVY
Summary of the method: as §1

Sequence: CATATT
- binding signal [1]: 1.22 fold enrichment (6-mer frequency, TF over GST control)
- binding signal [2]: 1.17 fold enrichment (6-mer frequency, TF over GST control)
- binding signal [3]: 1.27 fold enrichment (6-mer frequency, TF over GST control)
- binding signal [4]: 1.26 fold enrichment (6-mer frequency, TF over GST control)
- binding signal [5]: 1.24 fold enrichment (6-mer frequency, TF over GST control)
- binding signal [6]: 1.17 fold enrichment (6-mer frequency, TF over GST control)
- binding signal [7]: 1.27 fold enrichment (6-mer frequency, TF over GST control)
- binding signal [8]: 1.28 fold enrichment (6-mer frequency, TF over GST control)
- binding signal [9]: 1.17 fold enrichment (6-mer frequency, TF over GST control)
- binding signal [10]: 1.22 fold enrichment (6-mer frequency, TF over GST control)
- binding signal [11]: 1.26 fold enrichment (6-mer frequency, TF over GST control)
- binding signal [12]: 1.31 fold enrichment (6-mer frequency, TF over GST control)
- binding signal [13]: 1.12 fold enrichment (6-mer frequency, TF over GST control)
- binding signal [14]: 1.32 fold enrichment (6-mer frequency, TF over GST control)
- binding signal [15]: 1.29 fold enrichment (6-mer frequency, TF over GST control)
- binding signal [16]: 1.43 fold enrichment (6-mer frequency, TF over GST control)
- binding signal [17]: 1.35 fold enrichment (6-mer frequency, TF over GST control)
- binding signal [18]: 1.33 fold enrichment (6-mer frequency, TF over GST control)
- binding signal [19]: 1.25 fold enrichment (6-mer frequency, TF over GST control)
